Several values for one entry are separate records, joined by “and”; a condition that tells them apart may be missing. Equal values may be shown once. Results filed as inconclusive are left out. Activity calls are given as the source filed them. Unless noted, the call rests on the fitted dose curve; in most records, active means well fitted curve in the direction sought with a large enough effect; inconclusive means small, poorly fitted or top-dose-only effect, or another doubt; inactive means no such curve, though single readings can be large; an effect the other way counts as inactive or inconclusive.
Experiments:
[1] = qHTS assay for small molecule agonists of the antioxidant response element (ARE) signaling pathway measured by Nrf2-dependant transcriptional activity (AID 720636; active means well fitted curve in the direction sought with a large enough effect in the repeat runs; an effect the other way counts as inactive or inconclusive; further: potency means the concentration at half of the fitted maximal effect)
Procedure, shortened: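 ARE-luc HepG2 cells carrying an Nrf2-responsive luciferase reporter were plated in medium with 1% dialyzed FBS, left 6 hr at 37 C to attach, then exposed to compound for 16 hr. Luciferase luminescence was read after ONE-Glo addition.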

[2] = qHTS assay for small molecule antagonists of the retinoid-related orphan receptor gamma (ROR-gamma) signaling pathway - cell viability counter screen (AID 720652; active means well fitted curve in the direction sought with a large enough effect in the repeat runs; an effect the other way counts as inactive or inconclusive;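 further: compound exposure lasted 16 hr before ATP read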; further: potency means the concentration at half of the fitted maximal effect)
Procedure, shortened: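 Cytotoxicity counter screen: intracellular ATP (CellTiter-Glo luminescence) measured in the doxycycline-induced CHO RORE-luciferase reporter line after 16 hr compound exposure at 37 C, 5% CO2.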

[3] = qHTS assay for small molecule agonists of the antioxidant response element (ARE) signaling pathway measured by Nrf2-dependant transcriptional activity - cell viability counter screen (AID 720653; active means well fitted curve in the direction sought with a large enough effect in the repeat runs; an effect the other way counts as inactive or inconclusive; further: potency means the concentration at half of the fitted maximal effect; on max response: on the % scale 0 is the no-effect control and ±100 the full control effect); details: ARE-bla HepG2 viability, CellTiter-Glo ATP luminescence, 16 h; max response: active compounds read low
Procedure, shortened: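 Cytotoxicity counter screen: intracellular ATP quantified by CellTiter-Glo luminescence in the same ARE-bla HepG2 plates, after 16 h compound exposure and a 2 h beta-lactamase substrate step.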

[4] = qHTS Assay for Identifying Gametocytocidal Compounds (AID 743244); further: potency means the concentration at half of the fitted maximal effect;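 on max response: on the % scale 0 is the no-effect control and ±100 the full control effect; actives lower the fluorescent signal which means gametocytes are killed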; details: P. falciparum 3D7 stage III-V gametocytes, alamarBlue, 72 h; max response: active compounds read low
Procedure, shortened: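 In this qHTS viability screen, late-stage 3D7 gametocytes are incubated with compound for 72 h, then with alamarBlue for 24 h; reduced resorufin fluorescence marks killing.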

[5] = qHTS assay for cell viability of the p53RE-bla HCT-116 cell line (AID 743292); further: nearly all actives have a fitted effect of over 55% in size; further: potency means the concentration at half of the fitted maximal effect
Procedure, shortened: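 CellSensor p53RE-bla HCT-116 cells, 4,000/well, preincubated 5 h at 37 C, then exposed to compounds in DMSO for 16 h at 37 C. Viability read as CellTiter-Glo luminescence (intracellular ATP) after 30 min at room temperature.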

[6] = qHTS for compounds that reverse cellular toxicity of Amyloid beta (A-beta) peptide in yeast: LOPAC Validation Assay (AID 720559); details: Potency: rescue of growth toxicity;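 further: plate controls were DMSO for no effect and equimolar ferric chloride plus clioquinol rescue for full effect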
Procedure, shortened: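 Activity is expressed relative to DMSO and an equimolar ferric chloride/clioquinol mix. Compounds were pinned into medium with A-beta-expressing yeast, grown 48 hr at 30 C, then read by absorbance at 600 nm.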

[7] = qHTS for Activators of Parkin Expression: LOPAC Validation Assay (FLuc Reporter) (AID 720573)
Procedure, shortened: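 A neuronal cell line harbouring FLuc and NLuc reporters behind the Parkin promoter was exposed to compounds for 24 h. Firefly luciferase signal, measured after 10 min with detection reagent, was scaled to DMSO and positive-control wells.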

[8] = target: T1, Hexokinase-4 (Homo sapiens) + Glucokinase regulatory protein (Homo sapiens) (UniProt P35557+Q14397); assay: qHTS assay for inhibitors of recombinant human GCK-GKRP interaction: Diaphorase-coupled assay (AID 743205)
T1 sequence (P35557 whole entry, looked up): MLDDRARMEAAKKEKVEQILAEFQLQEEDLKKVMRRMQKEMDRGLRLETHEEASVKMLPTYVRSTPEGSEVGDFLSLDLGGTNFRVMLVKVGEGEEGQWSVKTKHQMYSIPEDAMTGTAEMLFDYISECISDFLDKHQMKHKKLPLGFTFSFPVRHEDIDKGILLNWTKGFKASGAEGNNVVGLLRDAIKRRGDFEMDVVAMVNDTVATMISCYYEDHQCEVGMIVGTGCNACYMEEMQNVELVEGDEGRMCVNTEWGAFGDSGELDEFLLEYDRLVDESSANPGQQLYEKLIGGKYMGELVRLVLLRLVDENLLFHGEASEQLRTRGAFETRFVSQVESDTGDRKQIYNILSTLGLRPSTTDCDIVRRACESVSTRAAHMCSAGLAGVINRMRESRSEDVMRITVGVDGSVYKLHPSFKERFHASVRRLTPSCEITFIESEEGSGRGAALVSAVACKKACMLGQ
T1 sequence (Q14397 whole entry, looked up): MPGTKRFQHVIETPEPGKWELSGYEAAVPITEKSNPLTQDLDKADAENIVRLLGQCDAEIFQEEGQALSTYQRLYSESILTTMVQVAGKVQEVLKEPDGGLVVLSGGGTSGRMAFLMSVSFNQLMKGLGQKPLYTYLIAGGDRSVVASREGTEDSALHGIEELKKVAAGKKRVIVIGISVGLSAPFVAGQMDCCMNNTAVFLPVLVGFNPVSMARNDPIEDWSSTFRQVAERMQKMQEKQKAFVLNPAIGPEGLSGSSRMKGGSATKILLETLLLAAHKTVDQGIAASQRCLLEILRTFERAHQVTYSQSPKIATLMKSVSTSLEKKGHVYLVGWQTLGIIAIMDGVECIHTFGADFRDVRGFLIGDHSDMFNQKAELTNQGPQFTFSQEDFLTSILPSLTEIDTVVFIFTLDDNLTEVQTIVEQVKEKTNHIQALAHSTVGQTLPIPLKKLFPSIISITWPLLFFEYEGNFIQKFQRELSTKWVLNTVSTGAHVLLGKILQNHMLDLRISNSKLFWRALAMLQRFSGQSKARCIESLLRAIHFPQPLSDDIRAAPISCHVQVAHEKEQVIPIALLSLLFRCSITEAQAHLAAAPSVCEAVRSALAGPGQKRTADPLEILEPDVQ
Procedure, shortened: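 Inhibitors of the GCK–GKRP complex relieve GKRP suppression of GCK, detected through a G6PDH–diaphorase cascade reducing resazurin. Human GST-GCK and FLAG-GKRP are used at 10 nM with 5 mM glucose and 0.4 mM ATP.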

[9] = target: T1, Hexokinase-4 (Homo sapiens) + Glucokinase regulatory protein (Homo sapiens); assay: qHTS assay for inhibitors of recombinant human GCK-GKRP interaction: ADP-Glo assay (AID 743206);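 further: plate controls were DMSO plus enzyme for no effect and no enzyme for full effect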
Procedure, shortened: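 Pin-transferred compounds meet a 15 nM GST-GCK/15 nM FLAG-GKRP/2 uM S6P mix (dispense concentrations). ATP is then added to 0.4 mM final with 5 mM glucose, and the reaction runs 60 min at room temperature. ADP is quantified luminescently.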

[10] = target: T1, Hexokinase-4 (Homo sapiens) + Glucokinase regulatory protein (Homo sapiens); assay: qHTS assay for inhibitors of recombinant human GCK-GKRP interaction: HTRF assay (AID 743207);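 further: 0% = DMSO with GCK present and -100% = DMSO wells lacking GCK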
Procedure, shortened: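 Steps: dispense GCK–GKRP complex (5 nM each, GST- and FLAG-tagged) with 2 uM S6P; pin in compounds; add XL665/Eu-cryptate-labelled antibodies; incubate 60 min at room temperature; read time-resolved FRET at 665 and 615 nm.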

[11] = qHTS for Activators of Parkin Expression: LOPAC Validation Assay (NLuc Reporter) (AID 720572)
Procedure, shortened: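 Compound effects on Parkin promoter activity were measured as NanoLuc luminescence after 24 h at 37 C. The neuronal reporter line also carried FLuc, which was read first. LOPAC compounds were tested at 7 concentrations, with normalization to DMSO (0%) and positive control (100%).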

[12] = qHTS assay for cell viability of HEK293 cells (AID 743288); details: ATP luminescence (CellTiter-Glo), 18 h; max response: active compounds read low; further: nearly all actives have a fitted effect of over 50% in size; further: potency means the concentration at half of the fitted maximal effect; on max response: on the % scale 0 is the no-effect control and ±100 the full control effect
Procedure, shortened: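 Quantitative high-throughput screen: compounds were pinned onto parental HEK293 cells (2,000 per well) after a minimum 5 h settling at 37 C, incubated 18 h at 37 C, and intracellular ATP measured by luciferase luminescence.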

NCCO
inactive: Potency [1] | Potency [2] | max response [3] 3.76% | max response [4] 6.49% | Potency [5]

Oc1cc2c(cc1O)CN(C(=S)NCCc1ccc(Cl)cc1)CCC2
inactive: Potency [6] | Potency [7] | outcome [8] | Potency [9] | Potency [10]

COC(=O)c1c(C)[nH]c(C)c1C(=O)c1ccccc1Cc1ccccc1
inactive: Potency [6] | Potency [11] | Potency [7] | outcome [8] | Potency [9] | Potency [10] | max response [4] -0.767%

CC(C)CC(NP(=O)(O)O[C@@H]1O[C@@H](C)[C@H](O)[C@@H](O)[C@H]1O)C(=O)NC(Cc1c[nH]c2ccccc12)C(=O)O (some centres not stated)
inactive: Potency [6] | Potency [11] | Potency [7] | outcome [8] | Potency [9] | max response [4] 18.7%

N#C/C(=C\c1ccc(-c2cc(Cl)ccc2Cl)o1)C(=O)Nc1cccc2ncccc12
inactive: Potency [6] | Potency [11] | Potency [7] | outcome [8] | Potency [9] | max response [4] -7.88%

CCCCCCCC/C=C\CCCCCCCC(=O)NCCO
inactive: Potency [6] | Potency [7] | outcome [8] | Potency [9] | Potency [10] | max response [4] 8.34%

NC(=O)C(=O)O
inactive: Potency [6] | Potency [11] | Potency [7] | outcome [8] | Potency [9] | Potency [10] | max response [4] 24.1%

CCCOC(=O)c1ccc(O)cc1
inactive: Potency [1] | Potency [2] | max response [3] -5.7% and -1.43% and -2.37% | max response [12] -5.57% and 0.165% and 2.13% | Potency [5]

CCCCC[C@H](O)/C=C/[C@@H]1[C@@H](C/C=C\CCCC(=O)O)[C@@H](O)C[C@H]1O
inactive: max response [4] -4.72% and 7.02%

NC(=O)C(c1ccccc1)(c1ccccc1)[C@@H]1CCN(CCc2ccc3c(c2)CCO3)C1
inactive: max response [4] -5.51%

CCCCCCOc1ccccc1C(N)=O
inactive: max response [4] -0.639%

CN1[C@@H]2CC[C@H]1CC(OC(=O)C(CO)c1ccccc1)C2 (some centres not stated)
inactive: Potency [1] | max response [3] -6.68% | max response [12] -4.41% | Potency [5]

CN(C)c1ccc(C(=C2C=CC(=[N+](C)C)C=C2)c2ccccc2)cc1
active: Potency [2] 2.37 µM | Potency [3] 6.31 µM | Potency [12] 3.55 µM | Potency [5] 3.98 µM
inactive: Potency [1]

CC(=O)O[C@H]1C[C@@]2(C)[C@@H](C[C@@H](O)[C@H]3[C@@]4(C)CC[C@@H](O)[C@@H](C)[C@@H]4CC[C@@]32C)/C1=C(\CCC=C(C)C)C(=O)O
inactive: max response [4] -4.85%

S=c1[nH]c2ccccc2s1
inactive: Potency [1] | Potency [2] | max response [3] -14.2% and -2.08% | max response [12] 3.04% and -5.55% | Potency [5]

O=c1cc(-c2ccccc2)oc2ccccc12
inactive: max response [3] -6.91% and -11.5% | max response [12] -12.4% and -11.5% | Potency [5]

CC1(C)S[C@@H]2[C@H](NC(=O)[C@H](N)c3ccc(O)cc3)C(=O)N2[C@H]1C(=O)O
inactive: max response [4] 4.64% and 10.7%

CC(C)OC(=O)c1cc(C(=O)OC(C)C)cc([N+](=O)[O-])c1
inactive: Potency [1] | max response [3] -4.4% | max response [4] 4.99% | max response [12] -14.7% | Potency [5]

COc1cc(CNC(=O)CCCC/C=C/C(C)C)ccc1O
inactive: Potency [2] | max response [3] -7.9% and -5.74% | max response [4] 10.1% | max response [12] -3.17% and -17.3% | Potency [5]

CCCCCC[C@@H](O)C/C=C\CCCCCCCC(=O)O
inactive: max response [4] 10.3% and -5.91% and 3.41%

O=C(Nc1ccc(C(=O)O)c(O)c1)c1ccccc1
inactive: max response [4] 3.53%

CC(=O)[C@]1(O)Cc2c(O)c3c(c(O)c2[C@@H](O[C@H]2C[C@H](N)[C@H](O)[C@H](C)O2)C1)C(=O)c1c(O)cccc1C3=O
active: Potency [4] 5.62 µM

COc1cc(/C=C/C(=O)CC(=O)/C=C/c2ccc(O)c(OC)c2)ccc1O
active: Potency [1] 21.1 µM
inactive: max response [3] -2.44%

Nc1cc(-c2ccncc2)c[nH]c1=O
inactive: Potency [1] | max response [3] -1.18% | max response [4] 14.6% | max response [12] -3.39% | Potency [5]

O=C1CN(/N=C/c2ccc([N+](=O)[O-])o2)C(=O)N1
inactive: Potency [1] | max response [4] 3.97% | Potency [5]

O=C(O)c1ccccc1Nc1cccc(C(F)(F)F)c1
inactive: Potency [1] | max response [3] 0.398% | max response [12] -8.76% | Potency [5]

CC1(C)S[C@@H]2[C@H](NC(=O)[C@H](N)c3ccccc3)C(=O)N2[C@H]1C(=O)O
inactive: Potency [1] | max response [3] -0.498% | max response [4] 0.735% | max response [12] 1.44% | Potency [5]

CC1(C)[C@@H](O)CC[C@]2(C)[C@H]3C(=O)C=C4[C@@H]5C[C@@](C)(C(=O)O)CC[C@]5(C)CC[C@@]4(C)[C@]3(C)CC[C@@H]12
inactive: max response [4] 6.32% and -6.89%

N=C1N=C(N)c2cc3ccccc3cc21
active: Potency [2] 42.2 µM | Potency [12] 44.7 µM | Potency [5] 50.1 µM
inactive: Potency [1] | max response [3] -12.6%

O=C(OCc1ccccc1)c1ccccc1
inactive: Potency [1] | max response [3] -0.23% | max response [4] -5.44% | max response [12] -7.64% | Potency [5]

From PubChem BioAssay (NCATS)
